# In the supplement of paper PMC12067926:
# Tests used:
# Test in all cases: relative growth (AUC of 72 h growth curve relative to DMSO control, dAUC) (ratio); higher = more growth (less inhibition), active = hit call of the paper
# Conditions in all cases: 20 µM;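 active = growth AUC significantly below the DMSO wells by Dunnett test; inactive = the rest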
# [1] = tested on: Prolinoborus 1 (Prolinoborus fasciculus)
# In short: (§1)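 Whole sediment communities and bacterial isolates from Icelandic stream sediments and Silwood Park soil were brought to carrying capacity in Luria–Bertani medium. They were then diluted 1:100 into 96-well plates with each chemical at 20 µM in 1% DMSO, and A600 was recorded every hour for 72 h. The area under each growth curve, integrated by spline, was averaged across three biological replicates. This figure, divided by the mean of the DMSO controls, gives relative growth (dAUC).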
# [2] = tested on: Pseudomonas 1 (Pseudomonas baetica)
# In short: as §1
# [3] = tested on: Pseudomonas 2 (Pseudomonas vancouverensis)
# In short: as §1
# [4] = tested on: Pseudomonas 3 (Pseudomonas mandelii)
# In short: as §1
# [5] = tested on: Pseudomonas 4 (Pseudomonas peli)
# In short: as §1
# [6] = tested on: Pseudomonas 5 (Pseudomonas baetica)
# In short: as §1
# [7] = tested on: Pseudomonas 6 (Pseudomonas sp.)
# In short: as §1
# [8] = tested on: Rhizobium 1 (Rhizobium herbae)
# In short: as §1
# [9] = tested on: Serratia 1 (Serratia sp. 2015-2462-01)
# In short: as §1
# [10] = tested on: Sphingomonas 2 (Sphingomonas sp.)
# In short: as §1
SMILES,relative growth [1],relative growth [2],relative growth [3],relative growth [4],relative growth [5],relative growth [6],relative growth [7],relative growth [8],relative growth [9],relative growth [10]
CON(C)C(=O)Nc1ccc(Cl)c(Cl)c1,0.886 (inactive),0.986 (inactive),0.949 (inactive),0.991 (inactive),0.982 (inactive),0.984 (inactive),1.02 (inactive),0.869 (inactive),0.978 (inactive),1.02 (inactive)
CNC(=O)Oc1cccc2ccccc12,1 (inactive),0.973 (inactive),1.04 (inactive),0.996 (inactive),1.01 (inactive),1.04 (inactive),1.12 (inactive),0.906 (inactive),0.932 (inactive),0.986 (inactive)
CN1COCN(Cc2cnc(Cl)s2)/C1=N\[N+](=O)[O-],0.974 (inactive),0.927 (inactive),1.03 (inactive),1.05 (inactive),0.996 (inactive),1.04 (inactive),1.1 (inactive),1.01 (inactive),0.99 (inactive),1.05 (inactive)
N#CC(CCc1ccc(Cl)cc1)(Cn1cncn1)c1ccccc1 (stereo not given),0.902 (inactive),0.999 (inactive),0.921 (inactive),0.992 (inactive),0.934 (inactive),0.932 (inactive),0.909 (inactive),0.947 (inactive),0.921 (inactive),1.08 (inactive)
Cc1c(COC(=O)[C@@H]2[C@H](/C=C(\Cl)C(F)(F)F)C2(C)C)cccc1-c1ccccc1 (racemic),0.977 (inactive),0.975 (inactive),0.983 (inactive),0.977 (inactive),0.995 (inactive),1.01 (inactive),0.949 (inactive),0.893 (inactive),1.01 (inactive),1.07 (inactive)
CC1(C(=O)Nc2ccc(O)c(Cl)c2Cl)CCCCC1,0.938 (inactive),1.08 (inactive),1.01 (inactive),1.05 (inactive),0.976 (inactive),1.02 (inactive),1.16 (inactive),0.84 (inactive),0.976 (inactive),0.967 (inactive)
CCOc1cc(Oc2ccc(C(F)(F)F)cc2Cl)ccc1[N+](=O)[O-],0.938 (inactive),1.08 (inactive),0.992 (inactive),1.05 (inactive),0.939 (inactive),1.01 (inactive),1.12 (inactive),0.994 (inactive),0.952 (inactive),1.2 (inactive)
CC(C)(C)[C@@H](O)[C@H](Oc1ccc(Cl)cc1)n1cncn1,1.02 (inactive),0.598 (active),0.991 (inactive),0.991 (inactive),0.989 (inactive),0.963 (inactive),0.953 (inactive),1.05 (inactive),1.02 (inactive),1.08 (inactive)
CCC(C)c1ccccc1OC(=O)NC (stereo not given),1.02 (inactive),0.95 (inactive),1.01 (inactive),1.07 (inactive),1.01 (inactive),1.04 (inactive),1.09 (inactive),1.01 (inactive),0.971 (inactive),1 (inactive)
CC1(C)C(C=C(Cl)Cl)C1C(=O)OC(C#N)c1cccc(Oc2ccccc2)c1 (stereo not given),0.983 (inactive),0.942 (inactive),1.06 (inactive),1.06 (inactive),1.04 (inactive),1.02 (inactive),1 (inactive),1.15 (inactive),1.01 (inactive),1.03 (inactive)
CCNC(=O)NC(=O)/C(C#N)=N/OC,0.954 (inactive),0.924 (inactive),0.96 (inactive),0.993 (inactive),0.981 (inactive),0.986 (inactive),1.03 (inactive),1.06 (inactive),1 (inactive),0.919 (inactive)
CC(Oc1ccc(Oc2nc3ccc(Cl)cc3o2)cc1)C(=O)O (stereo not given),0.978 (inactive),0.948 (inactive),1 (inactive),0.97 (inactive),1.01 (inactive),0.962 (inactive),0.916 (inactive),1.07 (inactive),1.04 (inactive),1.12 (inactive)
CNC(=O)CSP(=S)(OC)OC,0.985 (inactive),0.984 (inactive),0.991 (inactive),1.02 (inactive),0.963 (inactive),1.02 (inactive),1.19 (inactive),1.05 (inactive),0.96 (inactive),1.07 (inactive)
Cc1cc(C(F)(C(F)(F)F)C(F)(F)F)ccc1NC(=O)c1cccc(I)c1C(=O)NC(C)(C)CS(C)(=O)=O,0.933 (inactive),0.728 (inactive),0.842 (active),0.883 (inactive),1.13 (inactive),0.92 (inactive),0.776 (inactive),0.937 (inactive),1.19,0.654 (active)
